Compound activity deposited in PubChem BioAssay by several laboratories.
L929 necroptosis: L929 zVAD cell death inhibition; L929 zVAD necroptosis rescue, ATP luminescence, 24 h; with zVAD 60 µM; 0.38% of 220,000 active; viability rescue, % at 10 µM;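 active means activation, scaled between plate controls, above about 75%, limit read from the data; inactive means activation under that limit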;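 further: 0% = zVAD with DMSO and 100% = DMSO alone without zVAD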
14-3-3 Bad inh: disrupts binding of bovine 14-3-3 zeta to phospho-Bad peptide; P63103; TR-FRET 14-3-3zeta/Dy647-pBad peptide displacement, 1 h; inhibition, % at 21.7 µM; 0.71% of 220,000 active;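 active means inhibition above about 70%, limit read from the data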;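 further: 0% = full 14-3-3 plus peptide FRET controls and 100% = background without 14-3-3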
Target sequence (P63103 whole entry, looked up): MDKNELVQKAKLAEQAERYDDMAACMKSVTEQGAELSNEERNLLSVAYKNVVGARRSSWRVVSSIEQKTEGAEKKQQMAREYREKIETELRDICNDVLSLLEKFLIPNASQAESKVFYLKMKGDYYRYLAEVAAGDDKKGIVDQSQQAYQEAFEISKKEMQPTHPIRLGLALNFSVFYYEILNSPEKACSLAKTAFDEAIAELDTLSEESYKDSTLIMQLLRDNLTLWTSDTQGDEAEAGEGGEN
Calpain2 inh: inhibitors of pig calpain II. purified calpain II, fluorogenic peptide substrate, 30 min. AID 1236. 0.37% of 220,000 active. inhibition, % at 16 µM;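 active means inhibition above about 50%, limit read from the data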
TNF necrop inh: blocks TNF-alpha induced death of Jurkat FADD-/- cells | activation (protection from cell death), % at 10 µM | Jurkat FADD-/- TNF necroptosis rescue, ATP luminescence, 24 h; 0 = TNF only, 100 = no-TNF cells | 0.068% of 220,000 active;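 active means activation, meaning protection from cell death, of at least 50% relative to plate controls; inactive means activation below 50%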;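 further: necroptosis triggered by 40 ng/mL TNF-alpha added together with compound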
ROMK primary: human ROMK K+ channel modulation, primary screen; Tet-inducible ROMK, thallium flux fluorescence; actives lie on both sides; B-score at 10 µM; P48048; 2% of 130,000 active;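 active means signal ratio slope over the read window, or its plate-corrected B-score, at least 3 SD from the plate mean, either direction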;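 further: B-score of the F/F0 ratio slope over 7 to 12 s after thallium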
HMGR II inh: E. faecalis class II HMG-CoA reductase inhibition. 0.41% of 190,000 active. AID 1066. inhibition, % at 10 µM. purified E. faecalis HMGR, NADPH absorbance 340 nm kinetic;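 active means inhibition above a set limit, the median over all tested compounds plus 3 SD, cut at about 9.5% in these data; inconclusive means no clear call, values can overlap the other calls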;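 further: enzyme runs in reverse so mevalonate oxidation gives rising NADPH absorbance; 0% = complete reaction with DMSO and 100% = background rate lacking mevalonate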
ROMK hit retest: confirmation of human ROMK potassium channel modulators | shares compounds with ROMK primary | ROMK thallium flux, fluorescence ratio; hits give low values | normalized thallium flux (F/F0 slope) at 10 µM | 54% of 3,000 active;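 active means Flux at 10 µM at least 3 SD below or above vehicle control mean in one or both replicates; inconclusive means no clear call, values can overlap the other calls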
* = called active by the depositor; ? = inconclusive; . = no result given. The list is not random: actives were taken first. Their share in the collection is about 3%.

SMILES	L929 necroptosis	14-3-3 Bad inh	Calpain2 inh	TNF necrop inh	ROMK primary	HMGR II inh	ROMK hit retest
CCS(=O)(=O)c1ccc(O)c(NC(=O)Nc2ccc(C(C)(C)C)cc2)c1	0	5	-19	-7	-2.5*	.	0.08
Cc1nc2cc(C(=O)OCC(=O)NC34CC5CC(CC(C5)C3)C4)ccc2n1-c1ccccc1	3	11	-46	2	-3*	0	0.065*
Cc1ccc(C(=O)N/C(=C\c2ccc(-c3ccc(Br)cc3)o2)C(=O)NCCCN(C)C)cc1	-4	-11	-128	-17	-3.7*	-1	0.048*
CN(C)C(/C=C/Nc1ccc(Br)cc1)=C(C#N)C#N	1	-15	14	1	.	-3	.
CCOc1cc(CNc2ccc3c(c2)OCCO3)cc(Br)c1OC	-1	2	1	-17	4.9*	-3	0.076
Cc1ccc(NC2=Nc3ccccc3CC2)cc1	0	1	-9	1	1.7	-7	.
CCOC(=O)CSc1nc2c(sc(=S)n2-c2ccccc2OC)c(=O)n1Cc1ccco1	0	2	37	0	.	-5	0.049*
CCC(C)N1C(=O)CCC1C(=O)O (centres undefined)	0	4	-5	1	-8.2*	-5	0.08
CCOC(=O)c1ccc2[nH]c3c(c2c1)CCCCC3=O	2	4	17	3	.	-3	0.076
COc1ccc(C2OC(=O)Cc3cc(OC)c(OC)cc32)cc1 (centres undefined)	1	2	23	1	-2.5*	1	0.086
CC(O)CNc1nc2ccccc2n1CC(=O)NCC(F)(F)F (centres undefined)	2	-9	-6	1	0.0065	-2	.
Cc1cc(C(=O)Nc2ccc(F)cc2C)n(-c2ccccc2)n1	0	2	-15	0	.	.	.
Cc1ccccc1OC1=NS(=O)(=O)c2ccccc21	5	37	-22	0	-2.6*	-10	0.064*
Cn1cc([N+](=O)[O-])c(C(=O)Nc2ccc3nc(-c4ccccc4)[nH]c3c2)n1	28	5	-26	-1	.	-6	.
COc1ccc(Nc2nc(NC(C)(C)C)nc(N3CCCC3)n2)c(OC)c1	-1	-3	-9	4	.	0	.
CCCCC(CCC(=O)O)(C(=O)OCC)c1csc(Nc2ccc(OCC)cc2)n1 (centres undefined)	1	1	15	2	.	.	.
COc1ccc(N(CC(=O)NCCc2ccc(Cl)cc2)S(=O)(=O)c2c(C)[nH]c(=O)[nH]c2=O)cc1	1	4	9	0	0.47	7	.
CN(C(=O)CC(=O)Nc1ccc(Cl)c(Cl)c1)c1ccccc1	2	-16	-11	4	-0.041	2	.
O=C(O)c1cc(-c2ccccc2)on1	0	9	-26	-1	.	-4	.
Cc1cccc(-c2nnc(SCC(=O)C(C)(C)C)n2C)c1	2	5	3	4	.	.	.
CN(C(=O)CSc1nnc(-c2ccncc2)n1C)C1CCS(=O)(=O)C1 (centres undefined)	-1	-2	-5	0	3.1*	-6	0.076
CCOC(=O)c1nc(Nc2cc(C)cc(C)c2)c2ccccc2n1	1	-9	7	1	-0.83	-2	.
Cc1ccc(NC(=O)CS(=O)CC(=O)N(C(C)C(=O)NC2CCCCC2)C(C)(C)C)cc1 (centres undefined)	0	0	-10	0	-1.2	0	.
COc1cccc(/C=N/NC(=O)c2cc3c(OC)cccc3[nH]2)c1OC	3	-9	-7	2	.	0	0.07
CN(C)CCNC(=O)/C(=C/c1ccc(-c2ccc(Cl)cc2Cl)o1)NC(=O)c1ccccc1	-1	-22	-46	0	.	2	.
COc1cc(-c2nnc(SCC(=O)/C(C#N)=C(\C)N)o2)cc(OC)c1OC	0	0	-5	-7	.	0	.
O=C(COC(=O)Cc1ccc(Cl)cc1)Nc1cc(S(=O)(=O)N2CCOCC2)ccc1N1CCCC1	2	-16	-4	2	-4.3*	0	0.061*
Cc1cc(C)n2nc(SCC(=O)N(C)c3c(N)n(Cc4ccccc4)c(=O)[nH]c3=O)nc2n1	1	-5	-12	1	0.0032	2	.
CCNC(=S)NNC(=O)c1cc(Br)cs1	.	-15	-7	1	1.6	-5	.
O=C1O/C(=C/c2ccccc2)c2ccccc21	2	1	-61	2	0.31	1	.
